Screening results as filed in PubChem BioAssay.
ASK1 inh: inhibitors of human ASK1 kinase; AlphaScreen MKK6 phosphorylation by ASK1, luminescence; inhibition, % at 7.44 µM; hit rate 0.99% among 22,000; AID 1159602; in the data active = inhibition above about 35%;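 note: 0% = median of compound wells and 100% = no enzyme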
Target sequence (Q99683 whole entry, looked up): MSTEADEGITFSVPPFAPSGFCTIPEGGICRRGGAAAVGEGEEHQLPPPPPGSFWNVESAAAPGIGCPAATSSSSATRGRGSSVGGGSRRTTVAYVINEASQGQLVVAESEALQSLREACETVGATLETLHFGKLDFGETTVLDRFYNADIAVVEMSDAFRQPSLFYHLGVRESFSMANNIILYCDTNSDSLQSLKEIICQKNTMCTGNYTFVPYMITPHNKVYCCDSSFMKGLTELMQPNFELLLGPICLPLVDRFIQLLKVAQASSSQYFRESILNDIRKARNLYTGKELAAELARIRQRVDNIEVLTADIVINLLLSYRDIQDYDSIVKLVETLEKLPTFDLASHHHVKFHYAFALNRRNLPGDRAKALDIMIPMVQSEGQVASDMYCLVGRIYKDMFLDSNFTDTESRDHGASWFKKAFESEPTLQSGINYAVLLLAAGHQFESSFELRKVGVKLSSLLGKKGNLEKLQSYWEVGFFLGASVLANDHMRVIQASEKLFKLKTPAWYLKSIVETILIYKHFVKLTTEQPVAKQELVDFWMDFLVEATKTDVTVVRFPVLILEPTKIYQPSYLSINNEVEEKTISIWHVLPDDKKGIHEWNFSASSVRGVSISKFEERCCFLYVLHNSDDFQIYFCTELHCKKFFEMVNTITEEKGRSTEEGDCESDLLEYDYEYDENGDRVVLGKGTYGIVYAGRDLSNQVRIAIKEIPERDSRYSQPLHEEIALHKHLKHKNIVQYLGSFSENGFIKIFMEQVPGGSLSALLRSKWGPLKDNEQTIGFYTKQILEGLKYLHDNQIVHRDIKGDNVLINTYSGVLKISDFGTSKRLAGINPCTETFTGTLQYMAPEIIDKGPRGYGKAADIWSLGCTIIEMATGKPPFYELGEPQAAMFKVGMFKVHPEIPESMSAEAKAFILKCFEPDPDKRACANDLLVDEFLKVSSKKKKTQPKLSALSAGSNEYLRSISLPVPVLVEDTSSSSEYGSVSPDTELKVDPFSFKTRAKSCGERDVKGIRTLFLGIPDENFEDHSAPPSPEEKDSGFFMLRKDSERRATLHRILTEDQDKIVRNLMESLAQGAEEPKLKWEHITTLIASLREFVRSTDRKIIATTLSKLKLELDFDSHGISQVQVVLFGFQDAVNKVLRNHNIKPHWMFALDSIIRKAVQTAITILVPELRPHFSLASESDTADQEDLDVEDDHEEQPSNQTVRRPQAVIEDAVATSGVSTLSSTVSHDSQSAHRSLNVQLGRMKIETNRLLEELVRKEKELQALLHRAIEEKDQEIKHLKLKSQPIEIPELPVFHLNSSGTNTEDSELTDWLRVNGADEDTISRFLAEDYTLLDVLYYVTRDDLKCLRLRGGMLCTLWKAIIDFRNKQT
ULK1 inh: human ULK1 kinase inhibition, primary screen. AID 1259251. hit rate 1.9% among 30,000. AlphaScreen Atg13 phosphorylation by ULK1, luminescence. O75385. inhibition, % at 5.96 µM; in the data active = inhibition above about 43%;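 note: 0% = median of compound wells and 100% = no enzyme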
* hit, by the source's call; · = not tested or not shown. Compounds with a hit are over-represented: about 2.5% of the library has one in this group of screens.

SMILES | ASK1 inh | ULK1 inh
O=C(NCc1ccccc1)C1CCN(c2ccc(Nc3cnccn3)nn2)CC1 | 6 | 16
COc1ccc(-c2ncc(C)c(Nc3ccc(N4CCOCC4)cc3)n2)cc1 | 9 | 4
Fc1cc(-c2nc(Nc3cccc(CN4CCOCC4)c3)ncc2F)cc(N2CCOCC2)c1 | 10 | 45*
COc1cc(Nc2cc(Nc3ccncc3)ncn2)cc(OC)c1OC | 17 | 62*
CC(=O)Nc1ccc(Nc2nc(Nc3ccccc3)nc3nc[nH]c23)cc1 | -12 | 3
COc1cc(Nc2nc(Nc3ccccc3)ncc2C)cc(OC)c1OC | 15 | 62*
CC(C)n1cnc2c(Nc3ccccc3)nc(N3CCN(c4ccccn4)CC3)nc21 | 32 | 16
O=C(NCCc1ccc(O)cc1)c1cccc(-c2ccccc2)c1 | -14 | -19
CCCn1ncc(-c2ccnc(Nc3ccc(-n4cnc(C)n4)cc3)c2)c1-c1ccc(F)cc1 | 3 | -13
COc1ccc(CC(=O)Nc2cc(Nc3ccccc3C(=O)NC[C@H](O)C(=O)N(C)C)ccn2)cc1 | -35 | 10
Cc1sc(NC(=O)c2ccc(C(C)(C)C)cc2)c(C(N)=O)c1C | · | -16
Cc1ncc(COP(=O)(O)O)c(C=O)c1O | · | -13
CC(=O)Nc1ccc(NC(=O)c2ccnc(-c3ccc(C(=O)NC4CC4)cc3)c2)cc1 | 7 | 44*
CN(C)c1ccc(O)c2c1C[C@H]1C[C@H]3[C@H](N(C)C)C(=O)C(C(N)=O)=C(O)[C@@]3(O)C(=O)C1=C2O | · | 10
NC(=O)c1ccccc1Nc1ccnc(Nc2ccc(N3CCOCC3)cc2)c1 | 9 | 10
CCn1c(=O)[nH]c2ncnc(-c3ccc(NC(=O)Nc4cccc(C(=O)NC(C)C)c4)cc3)c21 | -33 | 22
CC(=O)Nc1ccc(Nc2nc(-c3cccc(C(C)=O)c3)nc3c2ncn3C(C)C)cc1 | 18 | 34
CNC(=O)c1ccccc1Nc1cc(Nc2cccc(C)n2)ncc1C(F)(F)F | -1 | 90*
Cn1cc(-c2ccc3cnc(Nc4ccc(-n5cnc(N6CCOCC6)n5)cc4)nc3c2C2CC2)cn1 | -91 | 41
CC(C)N(CCNC(=O)C1CCN(c2ccc(Nc3ccc(C(F)(F)F)cc3)nn2)CC1)C(C)C | 3 | -1
Cc1ccc(-c2cc(=O)c3cc(NC(=O)c4cccnc4)ccc3o2)cc1 | · | 0
COc1ccc(CCNc2nc(NCc3cccnc3)nc3cc(OC)c(OC)cc23)cc1 | -1 | -12
Cc1cc(Nc2ccccc2)nc(Nc2ccc(N3CCOCC3)cc2)n1 | 19 | -4
CNC(=O)c1ncccc1Nc1cc(Nc2ccc(N3CCOCC3)cc2OC)ncc1C(F)(F)F | 24 | 46*
Cc1cnc(NCCCN2CCCC2=O)nc1Nc1ccc(N2CCOCC2)cc1 | 4 | 46*
SMILES | ASK1 inh | ULK1 inh
O=C(Nc1ccc2c(c1)OCO2)c1cnc(Nc2nccc3ccccc23)s1 | 4 | -1
Cc1nc2cc(-c3ccnc(Nc4cccc(C(=O)NC(C)C)c4)n3)ccc2c(=O)n1C1CC1 | -2 | 9
O=C(Nc1ccc(N2CCOCC2)cc1)c1cnc(N2CCN(c3ccccn3)CC2)s1 | 0 | -6
COc1cc(Nc2cc(Nc3cccc(N(C)C)c3)ncn2)cc(OC)c1OC | 22 | 11
CCOC(=O)C(=O)Nc1ccc(Oc2ccccc2)cc1 | · | -1
COc1ccc(Nc2ncc(-c3ccccc3)cn2)cc1 | · | 4
Cc1nc(C)n(-c2ccc(Nc3nccc(-c4cc(C)on4)n3)cc2)n1 | -3 | 7
COc1cc(Nc2nc(Nc3ccc4c(c3)OCO4)c3[nH]cnc3n2)cc(OC)c1OC | 6 | 52*
CC(C)n1cnc2c(Nc3ccc(N4CCOCC4)cc3)nc(Nc3cccc(N(C)C)c3)nc21 | 35 | 20
FC(F)(F)c1ccc(Cn2cnc3c(Nc4ccccc4)nc(NC4CCN(Cc5ccccc5)CC4)nc32)cc1 | 3 | -4
N[C@H](C(=O)NCc1nc(-c2ccncc2)n[nH]1)c1ccccc1 | -5 | 6
CCN(CC)C(=O)C1CCCN(c2cc(C(=O)Nc3ccc(N4CCOCC4)cc3)ccn2)C1 (centres undefined) | -36 | 60*
Oc1ccc(CCNc2nc(Nc3ccc(-n4ccnc4)cc3)nc3nc[nH]c23)cc1 | -66 | 50*
Cc1cnc(Nc2ccc(C(F)(F)F)cc2)nc1Nc1ccc2c(c1)OCO2 | 25 | -15
Cc1nc(Nc2cc(Nc3ccccc3S(=O)(=O)NC(C)C)c(C(F)(F)F)cn2)cc(-c2cncnc2)n1 | -1 | 45*
C=C[C@H]1CN2CCC1C[C@H]2[C@H](O)c1ccnc2ccc(OC)cc12 (some centres undefined) | · | -7
CC(=O)Nc1ccc(Nc2nc(Nc3ccc(N4CCOCC4)cc3)nc3c2ncn3C(C)C)cc1 | 23 | 16
O=C1CCCN1CCCNc1nc(Nc2ccc(Oc3ccccc3)cc2)c2[nH]cnc2n1 | 30 | -22
CC(CNC(=O)c1cccc(-n2ncc3cc(Nc4c(Cl)cccc4Cl)ccc32)c1)N1CCOCC1 (centres undefined) | 13 | -26
O=C(O)c1ccccc1Nc1ccccn1 | · | 12
N#C/C(=C\c1ccccc1OCc1ccccc1)C(=O)NCC1CCCO1 (centres undefined) | · | 16
Cc1cc2c(C(C)C)c(O)c(O)c(C=O)c2c(O)c1-c1c(C)cc2c(C(C)C)c(O)c(O)c(C=O)c2c1O | · | 57*
O=C(Cc1cn(-c2ccc(Nc3cnccn3)nn2)c2ccccc12)NCCOc1ccccc1 | -2 | -9
CC(C)(C)OC(=O)N1CCC(Nc2cc(Nc3ccccc3C(N)=O)ccn2)CC1 | 1 | 1
CCN(CC)CCNC(=O)c1ccc(Nc2cc(Nc3ccccc3C(=O)NC)c(C(F)(F)F)cn2)c(OC)c1 | 19 | 90*
SMILES | ASK1 inh | ULK1 inh
N[C@@H](Cc1ccc(O)c(O)c1)C(=O)O | · | 32
CNC(=O)c1ccccc1Nc1nc(Nc2ccc(-n3cnc(N4CCOCC4)n3)cc2)ncc1Cl | -27 | 36
CC(=O)c1cccc(-c2nc(Nc3ccccc3)c3ncn(C(C)C)c3n2)c1 | -16 | 46*
CC(=O)Nc1ccc(Nc2nc(Nc3ccncc3)ncc2C)cc1 | -32 | 38
CN(C)C(=O)C(=O)c1c[nH]c2ccc(Nc3cc(Nc4ccccn4)c(C(F)(F)F)cn3)cc12 | 19 | 45*
COc1ccc2c(c1)CC(C(=O)Nc1ccc(-c3cn[nH]c3)cc1OCCC(C)C)CO2 (centres undefined) | 31 | 9
Cn1c(Nc2cc(NCc3cccc(C(F)(F)F)c3)nc(N)n2)nc2ccccc21 | -7 | -4
Cc1cnc(Nc2ccc(-n3ccnc3)cc2)nc1Nc1ccccc1 | -33 | 35
Nc1cccc(-c2nc(NCc3cccnc3)c3[nH]cnc3n2)c1 | -12 | 69*
O=C(Cc1cn(-c2ccc(NCCCN3CCCC3=O)nn2)c2ccccc12)Nc1ccc(N2CCOCC2)cc1 | -1 | 47*
C[n+]1c2cc(N)ccc2cc2ccc(N)cc21 | · | 71*
COc1ccc(CCNC(=O)Cc2cn(-c3ccc(NCCCN4CCCC4=O)nn3)c3ccccc23)cc1 | -5 | -7
COc1ccc2c(c1)CC(c1nc3c(OC)cc(-c4cn[nH]c4)cc3c(=O)[nH]1)CO2 (centres undefined) | -14 | -5
c1ccc(-c2ccnc(Nc3ccc(-c4ncn[nH]4)cc3)n2)cc1 | -16 | -10
NC(=O)c1ccccc1Nc1ccnc(Nc2ccc(N3CCNCC3)cc2)c1 | 0 | 48*
N#Cc1cc(-c2ccnc(Nc3cccc(CN4CCCCC4)c3)n2)cc(N2CCOCC2)c1 | 32 | 79*
NS(=O)(=O)c1ccc(Nc2nccc(Oc3ccccc3)n2)cc1 | -2 | -3
NC(=O)c1ccccc1Nc1cc(Nc2ccc(-n3cnc(N4CCOCC4)n3)cc2)ncc1C(F)F | -21 | 51*
O=C(NC1CC1)c1ccc(-c2cncc(C(=O)NC3CC3)c2)cc1 | -8 | 17
OC[C@H]1OC([S-])[C@H](O)[C@@H](O)[C@@H]1O.[Au+] (some centres undefined) | · | 66*
